Assay results reported in PubChem BioAssay.
The source made the active and inactive calls.

How the values were obtained:
[1] = system: Plasmodium falciparum Sir2 (PF13_0152, Sir2A); experiment: pfSir2 binders on small-molecule microarrays, primary screen, biochemical, small-molecule microarray, 635 nm fluorescence (AID 1098); settings: small-molecule microarray binding, fluorescence 635 nm; higher = more signal;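 further: score merges spot fluorescence intensity with its signal-to-noise ratio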
[2] = small-molecule microarray binders of probe aDKK1, primary screen, biochemical, biotinylated probe, 635/667 nm fluorescence (AID 1099); settings: higher = more signal;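 further: score merges 667nm spot fluorescence with signal to noise across triplicate slides; reference of the scale not given here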
[3] = small-molecule microarray binders of probe aCHRDL2, primary screen, biochemical, biotinylated probe, 635/667 nm fluorescence (AID 1100); settings: higher = more signal
[4] = splicing luciferase reporter signal modulators, primary screen, spliceosome inhibition project, cell-based, HEK293, splice +/- reporter (AID 1101); settings: luminescence, 24 h, higher = more signal, called active from +8 up or from −8 down;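 further: HEK293 cells carrying a splicing-competent luciferase reporter gene; test concentration not given here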
[5] = biological target: Fibroblast growth factor 10 (Homo sapiens) (UniProt O15520); experiment: FGF10 binders on small-molecule microarrays, primary screen, biochemical, small-molecule microarray, 635 nm fluorescence (AID 1102); settings: FGF10 binding, fluorescence 635 nm, higher = more signal
Fibroblast growth factor 10 (Homo sapiens), sequence (O15520 whole entry, looked up): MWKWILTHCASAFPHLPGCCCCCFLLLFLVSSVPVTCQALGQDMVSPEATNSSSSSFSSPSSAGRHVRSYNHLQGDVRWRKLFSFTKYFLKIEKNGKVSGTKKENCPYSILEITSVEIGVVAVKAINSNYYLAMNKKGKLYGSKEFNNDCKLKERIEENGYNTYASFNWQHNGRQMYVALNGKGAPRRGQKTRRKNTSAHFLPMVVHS

[6] = system: glycogen synthase kinase-3 (GSK3A per assay name; protocol says GSK3B); experiment: GSK3 binders on small-molecule microarrays, primary screen, biochemical, small-molecule microarray, 635 nm fluorescence, GSK3A (AID 1103); settings: small-molecule microarray binding, fluorescence 635 nm; higher = more signal; further: the record names both GSK3A and GSK3B
[7] = biological target: Epidermal growth factor receptor (Homo sapiens) (UniProt P00533); experiment: EGFR binders on small-molecule microarrays, primary screen, biochemical, small-molecule microarray, 635 nm fluorescence (AID 1104); settings: EGFR binding, higher = more signal;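 further: score merges 667 nm emission intensity with spot signal to noise over triplicate slides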
Epidermal growth factor receptor (Homo sapiens), sequence (P00533 whole entry, looked up): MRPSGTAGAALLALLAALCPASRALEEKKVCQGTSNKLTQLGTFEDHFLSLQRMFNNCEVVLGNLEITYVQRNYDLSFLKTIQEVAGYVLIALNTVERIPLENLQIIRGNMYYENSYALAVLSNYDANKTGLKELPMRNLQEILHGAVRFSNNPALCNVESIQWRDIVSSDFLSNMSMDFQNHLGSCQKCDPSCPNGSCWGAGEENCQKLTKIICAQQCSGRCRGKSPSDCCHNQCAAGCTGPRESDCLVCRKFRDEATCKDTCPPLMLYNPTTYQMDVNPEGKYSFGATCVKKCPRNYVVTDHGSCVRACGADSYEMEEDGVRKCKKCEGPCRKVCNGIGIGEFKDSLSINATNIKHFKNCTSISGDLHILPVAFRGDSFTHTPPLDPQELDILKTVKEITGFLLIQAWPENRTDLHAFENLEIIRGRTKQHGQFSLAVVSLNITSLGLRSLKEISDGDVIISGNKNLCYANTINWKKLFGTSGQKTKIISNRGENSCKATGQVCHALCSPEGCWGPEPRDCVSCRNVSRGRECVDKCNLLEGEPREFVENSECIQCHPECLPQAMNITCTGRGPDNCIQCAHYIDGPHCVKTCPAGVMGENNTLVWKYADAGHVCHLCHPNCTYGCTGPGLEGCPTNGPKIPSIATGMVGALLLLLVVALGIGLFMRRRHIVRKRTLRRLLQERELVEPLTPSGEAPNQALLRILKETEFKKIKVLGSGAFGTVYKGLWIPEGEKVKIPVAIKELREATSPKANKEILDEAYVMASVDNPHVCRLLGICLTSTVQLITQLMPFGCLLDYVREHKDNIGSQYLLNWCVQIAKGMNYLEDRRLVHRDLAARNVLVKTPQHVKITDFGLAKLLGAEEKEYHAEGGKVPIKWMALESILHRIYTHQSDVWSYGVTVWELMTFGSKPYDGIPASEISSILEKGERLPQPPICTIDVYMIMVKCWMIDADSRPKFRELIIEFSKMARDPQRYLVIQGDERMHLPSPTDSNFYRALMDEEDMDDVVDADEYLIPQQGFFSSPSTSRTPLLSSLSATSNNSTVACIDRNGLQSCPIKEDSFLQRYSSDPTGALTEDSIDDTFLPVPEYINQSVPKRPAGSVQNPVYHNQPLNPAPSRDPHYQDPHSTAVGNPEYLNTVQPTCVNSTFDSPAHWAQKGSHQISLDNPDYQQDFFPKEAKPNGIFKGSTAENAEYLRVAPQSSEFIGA

[8] = biological target: Follistatin-related protein 3 (Homo sapiens) (UniProt O95633); experiment: FSTL3 binders on small-molecule microarrays, primary screen, biochemical, small-molecule microarray, 635 nm fluorescence (AID 1105); settings: FSTL3 binding, higher = more signal;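 further: score merges emission near 667 nm and signal to noise per printed spot across three slides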
Follistatin-related protein 3 (Homo sapiens), sequence (O95633 whole entry, looked up): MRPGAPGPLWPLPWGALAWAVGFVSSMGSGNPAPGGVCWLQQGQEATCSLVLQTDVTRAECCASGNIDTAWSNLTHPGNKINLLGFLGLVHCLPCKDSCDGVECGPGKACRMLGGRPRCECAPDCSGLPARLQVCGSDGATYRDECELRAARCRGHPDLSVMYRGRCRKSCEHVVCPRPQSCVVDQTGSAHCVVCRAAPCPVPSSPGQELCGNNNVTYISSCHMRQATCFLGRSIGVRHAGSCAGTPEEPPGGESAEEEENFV

[9] = biological target: Dickkopf-related protein 1 (Homo sapiens) (UniProt O94907); experiment: DKK1 binders on small-molecule microarrays, primary screen, biochemical, small-molecule microarray, 635 nm fluorescence scan (AID 1106); settings: DKK1 binding, higher = more signal;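 further: score merges emission near 667 nm with signal to noise over three replicate slides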
Dickkopf-related protein 1 (Homo sapiens), sequence (O94907 whole entry, looked up): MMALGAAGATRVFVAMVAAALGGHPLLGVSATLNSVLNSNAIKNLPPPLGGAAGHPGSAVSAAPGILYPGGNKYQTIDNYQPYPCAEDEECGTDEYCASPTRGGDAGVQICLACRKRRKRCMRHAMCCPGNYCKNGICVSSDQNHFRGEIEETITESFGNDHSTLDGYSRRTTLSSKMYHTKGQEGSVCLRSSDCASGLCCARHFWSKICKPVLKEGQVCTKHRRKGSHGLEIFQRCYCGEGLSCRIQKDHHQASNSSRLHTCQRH

[10] = system: Inhibin beta A chain (activin A); experiment: INHBA (activin A) binders on microarrays, primary screen, biochemical, small-molecule microarray, 635 nm fluorescence scan (AID 1107); settings: small-molecule microarray binding, higher = more signal;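 further: mouse activin A protein probed at 4.33 µg/mL on printed slides; score merges bound-protein fluorescence near 667 nm with spot signal-to-noise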

SMILES | composite z-score [1] | composite z-score [2] | composite z-score [3] | z-score [4] | composite z-score [5] | composite z-score [6] | composite z-score [7] | composite z-score [8] | composite z-score [9] | composite z-score [10]
COCCOC(=O)N1C(=O)[C@@]2(c3cc(C#CCC(C(=O)OC)C(=O)OC)ccc31)[C@H](c1ccccc1OCCO)N1[C@H](c3ccccc3)[C@H](c3ccccc3)OC(=O)[C@H]1[C@@H]2C(=O)N1CCN(c2ncccn2)CC1 | 0.875 | 0.231 | 0.237 | -0.397 (inactive) | 1.08 | 1.32 | 0.94 | 1.45 | 0.853 | 1.14
O=C(CS)NCCCCCCNC(=O)[C@@H]1C[C@@H]2C(=O)N[C@@H](Cc3ccccc3)C(=O)N2[C@@H]1c1cccc(OCCO)c1 | 1.5 | -0.367 | 0.594 | 0.528 (inactive) | 1.32 | 1.34 | 0.557 | 1.26 | 0.859 | 0.382
CC(=O)NCCCC[C@@H]1NC(=O)[C@@H]2C[C@H](C(=O)NCCCCCNC(=O)CS)[C@H](c3cccc(OCCO)c3)N2C1=O | 1.16 | -0.394 | -0.155 | -2.01 (inactive) | 0.0349 | -0.0868 | 0.724 | 1.07 | 1.11 | 0.337
COC(=O)[C@@]1(Cc2ccc(OC)cc2)[C@H]2c3cc(C(=O)N4CCCC4)n(Cc4ccc(O)c(OC)c4)c3C[C@H]2CN1C(=O)c1ccccc1 | 1.18 | 1.92 | 1.39 | -1.15 (inactive) | 0.511 | 0.164 | 0.207 | 0.282 | 0.0115 | -0.0478
C=CCC(OC(C)=O)[C@@H]1[C@@H](N(Cc2ccc(-c3ccccc3)cc2)C(=O)c2cccc3ccccc23)c2cc(OCCCO)ccc2N1C(=O)c1ccc(-c2ccccc2)cc1 (stereo not given in full) | -0.333 | 0.4 | 0.672 | -1.05 (inactive) | 0.164 | 0.366 | -0.192 | 0.269 | -0.111 | 1.09
COC(=O)c1c(CC[C@@H](CO)NC(=O)NCCn2cc(C3(O)CCCC3)nn2)oc(C(C)=O)c1C(=O)OC | 0.546 | -0.147 | -0.26 | -0.152 (inactive) | -0.0339 | -0.0275 | 0.218 | -0.234 | 0.0587 | 0.129
COC(=O)[C@@]1(Cc2ccc(OC)cc2)[C@@H]2C(=CC(=O)[C@H]2CC(=O)C(=O)N2CCCC2)CN1C(=O)c1ccccc1 | 0.108 | 1.01 | 0.918 | -2.47 (inactive) | -0.148 | -0.573 | 0.351 | 0.0649 | -0.69 | 0.765
CCOC(=O)C[C@H]1[C@H](OC(=O)c2cc3ccccc3oc2=O)[C@@H](NC(=O)c2ccccc2)c2cc(OCCCO)ccc2N1C(=O)c1ccc2ccccc2n1 | 0.485 | -0.128 | -0.446 | 0.0189 (inactive) | 0.72 | 0.228 | 0.536 | 1.11 | 0.425 | 0.344
C=C[C@H](C)[C@@H](OC(=O)Nc1ccc(OC)cc1)c1ccc(O)c2ccccc12 | 0.408 | -0.398 | -0.083 | 2.41 (inactive) | -0.117 | -0.177 | -0.568 | 0.386 | 0.209 | 0.722
COc1ccc([C@H]2OC[C@@H]3C[C@@H](Cc4ccccc4)C(=O)N32)cc1 | 0.143 | -0.191 | -0.435 | 0.247 (inactive) | 1.3 | 0.228 | 0.424 | 0.821 | 0.326 | -0.0187
COC(=O)[C@@]1(Cc2ccc(F)cc2)[C@H]2c3cc(C(=O)N4CCCC4)n(Cc4ccc(S(C)(=O)=O)cc4)c3C[C@H]2CN1C(=O)c1ccccc1 | 1.2 | 1.14 | 0.949 | -0.501 (inactive) | 0.598 | 0.108 | 0.771 | 0.473 | 0.328 | 1.38
CCOC(=O)C1=CC[C@@H](c2ccccc2)N(S(=O)(=O)c2ccc(C)cc2)[C@H]1c1ccccc1C | 1.42 | 0.311 | 0.431 | -0.876 (inactive) | 0.607 | 0.683 | 0.375 | 1.05 | 0.349 | 0.97
C#C[C@H](O[Si](C#Cc1ccc(Oc2ccccc2)cc1)(C(C)C)C(C)C)c1ccccc1 | 1.39 | 0.629 | 0.0024 | -0.855 (inactive) | 0.406 | 0.639 | 0.144 | 0.563 | -0.0522 | -0.0811
COCCOC(=O)N1C(=O)[C@@]2(c3ccccc31)[C@H](c1ccccc1OCCO)N1[C@H](c3ccccc3)[C@H](c3ccccc3)OC(=O)[C@H]1[C@@H]2C(=O)N1CCN(c2ncccn2)CC1 | 1.21 | 0.386 | 0.72 | -0.869 (inactive) | 0.357 | 0.852 | 0.792 | 0.555 | 0.471 | -0.0468
O=C(NCCN1CCOCC1)C1N=C(c2ccc(OCCCO)cc2)N(c2ccccc2)O1 (stereo not given) | 0.439 | 0.273 | 0.766 | -0.764 (inactive) | 1.56 | 1.08 | 0.837 | 0.751 | 0.915 | 0.145
CCCC[C@@H]1C[C@H]1[C@@H](NC(=O)c1ccco1)c1ccc(-c2ccccc2)cc1 | -0.338 | 0.189 | 0.272 | -1.61 (inactive) | 0.222 | 0.118 | -0.0501 | -0.0483 | -0.426 | 0.39
